Measurements: PubChem BioAssay AID463173 (ICCB-Longwood Screening Facility, Harvard Medical School, 2010)
About 4,300 (8.3%) of roughly 52,000 compounds were called active. Many of the other results were omitted from the sample, so actives are more common in it than they were. Unmarked numbers belong to inactive results. No stated cut-off is given here; in the data, active means survival mostly below about 52% (no sharp cut-off); inactive means mostly above about 56%.

tested on: DeltatarO mutant; experiment: growth inhibition of S. aureus wild type versus tarO mutant, primary screen, teichoic acid synthesis inhibitors, RN4220, OD600 (AID 463173); details: OD600, 18 h, active compounds read low, screened at 18.75 µg/mL (by protocol)

| Compound | survival |
| --- | --- |
| COCCc1nn2c(=O)cc(COC(=O)c3ccco3)nc2s1 | 92% |
| CC(C)CCNC(=O)Nc1ccc2c(c1)N(C)C(=O)c1ccccc1S2 | 89% |
| COc1ccc(N2CCN(C(=O)c3cc4c(s3)-c3ccccc3OC4)CC2)cc1 | 114% |
| CCOc1ccc(Nc2nc(C)c(NC(=O)c3ccc(C)cc3)c(Nc3ccc(OCC)cc3)n2)cc1 | 123% |
| COc1ccc(-c2c(C)c3cc(OC(=O)N4CCOCC4)ccc3oc2=O)cc1OC | 47% (active) |
| CCOc1ccccc1CNC(=O)CN1C(=O)CCCc2ccccc21 | 86% |
| Cc1cccc(NS(=O)(=O)c2nnc(NC(=O)C3CCCCC3)s2)c1 | 34% (active) |
| COc1ccc(N(Cc2cccs2)C(=O)COc2cc(C)c(Cl)c(C)c2)cc1 | 65% |
| O=c1c(=O)n(-c2ccccc2)ccn1Cc1c(F)cccc1Cl | 44% (active) |
| CC(=O)Nc1cccc(NC(=O)C(=O)NCCc2csc3nc(-c4ccccc4F)nn23)c1 | 64% |
| COc1ccc(OC)c(C(=O)CN2C(=O)N(c3ccc(C)cc3)S(=O)(=O)c3ccccc32)c1 | 89% |
| CCC(=O)N1c2ccc(S(=O)(=O)CCC(=O)N3CCN(c4cc(C)ccc4C)CC3)cc2CC1C (stereo unspecified) | 85% |
| Cc1cccc(NC(=O)c2c(C)cc(C)nc2SCC(=O)Nc2c(C)cc(C)cc2C)c1 | 52% |
| COc1ccc2oc(=O)c(-c3nc(-c4cccs4)no3)cc2c1 | 73% |
| COc1ccc(NC(=O)c2sc3nc(C(F)(F)F)cc(C)c3c2N)cc1OC | 140% |
| COc1ccc2nc(N(Cc3cccnc3)C(=O)c3ccco3)sc2c1 | 101% |
| CCc1ccccc1NC(=O)Cn1nc(C(F)(F)F)c2c1CCCC2 | 77% |
| Cc1ccc(-n2ncc3c(NCCC4=CCCCC4)ncnc32)cc1 | 20% (active) |
| CCOC(=O)CCCN1C(=O)CCn2nc(-c3cn(C)c4ccccc34)cc21 | 69% |
| Cc1oc2c(c1C(=O)Nc1ccc(OC(F)(F)F)cc1)C1=NCCN1C=N2 | 80% |
| COc1cccc(CNC(=O)CSc2ccc(-c3sc(-c4ccccc4)nc3C)nn2)c1 | 26% |
| Cc1ccccc1OCC(=O)Nc1ccc2[nH]c(=O)sc2c1 | 133% |
| COc1ccc(N(C(=O)c2ccccc2)S(=O)(=O)c2ccc3c(c2)n(C)c(=O)n3C)cc1 | 89% |

| Compound | survival |
| --- | --- |
| COC(=O)c1ccccc1NC(=O)CSc1nc(=O)cc(N)n1-c1ccccc1 | 38% (active) |
| COc1cccc(/C=C2/SC(=O)N(C)C2=O)c1O | 83% |
| Cc1c(Cl)cccc1-c1ccc(C(=O)Nc2ccc(F)cc2)o1 | 1% (active) |
| CCOc1ccc(C2CC(c3c(O)n(C4CCCCC4)c(=O)[nH]c3=O)=Nc3ccccc3S2)cc1 (stereo unspecified) | 47% |
| Cc1ccc(C)c(CN2C(=O)c3ccccc3Sc3ccc(C(=O)NCCCOC(C)C)cc32)c1 | 89% |
| COc1ccc(-c2ccc(CCC(=O)O)n2-c2cc(Cl)ccc2O)cc1 | 52% |
| Cc1nnc(NC(=O)CSCc2cc(=O)c3ccc(C)c(C)c3[nH]2)s1 | 73% |
| COC(=O)c1cc2oc3ccccc3c2n1Cc1nc(-c2ccc(Cl)cc2)oc1C | 91% |
| Cc1ccc2[nH]cc(S(=O)(=O)c3ccc(C)c(C)c3)c(=O)c2c1 | 81% |
| COc1ccc(-c2noc(-c3nnn(-c4ccc(C(C)C)cc4)c3C)n2)cc1OC | 67% |
| O=C(NCCCN1CCCCC1)c1[nH]c2ccccc2c1Sc1ccc(Cl)cc1 | 7% (active) |
| Cc1ccc(S(=O)(=O)N2CC=C(c3ccc(F)cc3)CC2)cc1 | 87% |
| CC(C)c1ccc(NC(c2nnc(-c3ccccc3)o2)c2ccc(F)cc2Cl)cc1 (stereo unspecified) | 84% |
| Cc1ccc(Cl)cc1-n1nnc(-c2nsc(NC(=O)c3ccccc3Cl)n2)c1C | 6% (active) |
| O=C(Cn1nc2c(cc1=O)CCCC2)NCc1ccc(Cl)cc1 | 115% |
| Fc1ccc(Nc2ncnc3c2nc2n3CCCC2)cc1 | 74% |
| Fc1ccc(-n2ncc3c(Nc4cccc(Cl)c4)ncnc32)cc1 | 67% |
| Cc1[nH]c2ccc(-c3nnc(SCC(=O)N4c5ccccc5CCc5ccccc54)o3)cc2c1C | 89% |
| CCn1c(=O)n(CC)c2cc(N3CCCCC3)c(NC(=O)Nc3ccccc3C(F)(F)F)cc21 | 101% |
| CCOc1ccccc1-c1nnc(SCc2ccc(Cl)cc2)o1 | -1% (active) |
| Cc1ccc(N2CNC(=O)c3c(C)cc(C)nc32)cc1 | 74% |
| COc1ccc(Nc2c(-c3ccccn3)nc3ccc(Cl)cn23)cc1 | 93% |
| COc1ccc(-c2noc(-c3ccccc3NC(=O)c3cc(OC)c(OC)c(OC)c3)n2)cc1 | 34% (active) |

| Compound | survival |
| --- | --- |
| CCc1ccc(OCC(=O)N(Cc2ccc(C)cc2)Cc2ccco2)cc1 | 91% |
| Cc1ccc(NC(=O)CSc2nc3ccccc3nc2Cc2ccccc2)c(Cl)c1 | 99% |
| CCCOc1ccc(C2C(=O)N(C3CCCCC3)CC(=O)N2C2CCCCC2)cc1OC (stereo unspecified) | 91% |
| Clc1ccccc1OCCSc1nnc(-c2cccs2)o1 | 43% |
| O=S(=O)(c1ccccc1)n1nc(-c2ccco2)nc1NCc1ccccc1 | 71% |
| CCOC(=O)c1ccn(-c2nc(-c3cccc(OC)c3)cc(C(F)(F)F)n2)n1 | 18% (active) |
| Cc1cc(C)cc(NS(=O)(=O)c2ccc3c(c2)NC(=O)C(C)S3)c1 (stereo unspecified) | 11% (active) |
| CCC(=O)Nc1cccc(NC(=O)c2cccs2)c1 | 72% |
| Cc1ccc(-n2ncc(C(=O)NC3CCCCC3)c2C2CCN(C(=O)OC(C)(C)C)CC2)cc1 | 116% |
| CS(=O)(=O)N(CC(=O)O)c1ccc(Cl)cc1 | 105% |
| CCOc1ccc(NC(=O)CSc2nnc(-c3ccc(OCC)cc3)o2)cc1 | 94% |
| Cc1nc(SCC(=O)OCN2C(=O)c3ccccc3C2=O)n[nH]1 | 80% |
| Cc1ccccc1OC(=O)c1nc(SCc2ccccc2F)ncc1Cl | 107% |
| COc1ccc(NC(=O)c2nnn(Cc3ccc(Br)cc3F)c2N)c(OC)c1 | 68% |
| Cc1cccc(Cc2c(C)nc3nc(SCC(=O)NCc4ccccc4)nn3c2C)c1 | 40% (active) |
| COc1ccccc1-c1nc2c(c(SCc3cc(C)ccc3C)n1)Cc1c(CO)cnc(C)c1O2 | 41% (active) |
| CC1C(=O)Nc2ccc(S(=O)(=O)Nc3ccccc3Br)cc2NC1=O (stereo unspecified) | 90% |
| COc1ccc(C2NCCS2)cc1 (stereo unspecified) | 65% |
| Cc1ccc2c(c1)-c1c(cnn1CC(=O)N1CCN(c3cccc(C(F)(F)F)c3)CC1)CO2 | 50% |
| CCc1ccc(-c2nc(CSCC(=O)NCc3ccc(C)cc3)c(C)o2)cc1 | -3% (active) |
| CCc1nnc(SCc2nc(-c3ccc(OC)c(OC)c3)oc2C)c2cc3sc(C)cc3n12 | 69% |
| Cc1ccc(OCC(=O)Nc2ccc(S(=O)(=O)Nc3cc(C)on3)cc2)c(Br)c1 | 56% |
| Cc1ccc2oc(-c3ccc(NC(=O)CCC(=O)O)cc3)nc2c1 | 86% |

| Compound | survival |
| --- | --- |
| O=C(CNS(=O)(=O)c1cccs1)N1CCN(c2ccccc2Cl)CC1 | 45% (active) |
| CCOc1ccccc1CNC(=O)C1CCN(C2=NS(=O)(=O)C(c3ccc(C)c(C)c3)=C2C)CC1 | 84% |
| Cc1cc(=O)n2c(C(=O)Nc3ccc(F)c(Cl)c3)c(C(=O)Nc3cccc(C)c3C)sc2n1 | 65% |
| CCn1nc(C)c2c(-c3ccccc3)cc(=O)n(C(C)C(=O)NCCc3ccc(Cl)cc3)c21 (stereo unspecified) | 87% |
| O=C1CCCc2cc(S(=O)(=O)NCC3CCC(C(=O)Nc4ccccc4F)CC3)ccc2N1 (stereo unspecified) | 93% |
| COc1ccc(CCNc2nc3c(-c4cccc(C(F)(F)F)c4)nnn3c3ccccc23)cc1OC | 85% |
| Nc1ccc(N2CCOCC2)c(N)c1 | 74% |
| CCOc1ccc(-c2cc(C(=O)NCc3ccccc3)c3c(-c4ccc(CC)cc4)[nH]nc3n2)cc1 | 47% (active) |
| O=C(OC1CSc2nc3ccccc3n2C1)c1ccccc1Cl (stereo unspecified) | 95% |
| Cc1ccc(NC(=O)CCS(=O)(=O)c2cccc3nsnc23)c(C)c1 | 61% |
| Cc1ccc(N2CC(NC(=O)CCCc3ccccc3)CC2=O)cc1 (stereo unspecified) | 66% |
| CCOc1ccc(C2CC(=O)c3c([nH]c(C(=O)OCCOc4ccccc4)c3C)C2)cc1 (stereo unspecified) | 72% |
| COc1ccc(Cn2c(CCC(=O)Nc3cccc(OC)c3)nc3cccnc32)cc1 | 68% |
| CCN(CC)CCNC(=O)Cn1ncc2c([nH]c3ccccc32)c1=O | 89% |
| CCc1ccc(N2CC(C)Cn3c2nc2c3c(=O)n(CC(=O)O)c(=O)n2C)cc1 (stereo unspecified) | 77% |
| CCOC(=O)c1[nH]c2c(c1Cc1ccccc1C)C(=O)CC(c1cc(OC)ccc1OC)C2 (stereo unspecified) | 82% |
| CC(=O)N1CCN(c2ccc(NC(=O)COc3ccc(Cl)c(C)c3)cc2)CC1 | 68% |
| Cc1c(Cl)cccc1NC(=O)c1cc(S(=O)(=O)N2CCCCC2)cn1C | 99% |
| Cc1ccc(Cc2nc3ccccc3nc2SCC(=O)NCCc2ccccc2)cc1 | 67% |
| O=C(NCc1cccc(Cl)c1)c1c2c(nc3ccccc13)C(=O)N(C1CCCCC1)C2 | 144% |
| CCC(C(=O)Nc1cc(-c2cn3cccnc3n2)ccc1C)c1ccccc1 (stereo unspecified) | 91% |
| CCC(C)(C)NC(=O)C(NS(=O)(=O)c1cccs1)c1ccccc1 (stereo unspecified) | 84% |
